This is a sample that favours compounds with a hit; in the whole collection about 11% have one here.
NIH3T3 tox: NIH 3T3 cell cytotoxicity. AID 1345082. NIH 3T3 viability, CellTiter-Glo ATP luminescence, 48-72 h. actives 4.3% (n = 94,000). Potency, µM (series often up to 96.7 µM), usual class: inhibitors; further: nearly all actives have a fitted effect of over 55% in size
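First NIH 3T3 cells are plated at 400 cells/well; next compound is pinned in; then plates incubate 48 or 72 hr at 37 °C; finally CellTiter-Glo is added and luminescence read after 10 min.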
FLuc inh: Photinus pyralis luciferase inhibition | purified P. pyralis luciferase, luminescence, biochemical | Potency, µM (series often up to 115 µM), usual class: inhibitors | actives 2.5% (n = 76,000); further: nearly all actives have a fitted effect of over 65% in size
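Luminescence read by CCD imaging after purified firefly luciferase (10nM final) was added to substrate buffer holding 10uM D-luciferin and 10uM ATP, pH 7.5, pre-dosed with compound.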
HEK293 tox: HEK 293 cell cytotoxicity; HEK 293 viability, ATP luminescence (CellTiter-Glo), 48-72 h; Potency, µM (highest dose often 115 µM), most hits filed as inhibitors; actives 6.6% (n = 94,000); AID 1345083; further: nearly all actives have a fitted effect of over 60% in size
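Luminescence from cellular ATP, measured with CellTiter-Glo, indicates HEK 293 viability. Cells plated at 250 cells/well are treated with compound for 48 or 72 hr at 37 degree Celsius before reagent addition.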
NPR1 antag: human Npr1 receptor antagonism; P16066; HEK293 hNpr1 GloSensor cGMP, ANP-stimulated luminescence; Potency, µM (top dose mostly 46.3 µM), actives largely listed as inhibitors; actives 1.6% (n = 76,000); calls by dose curve; further: nearly all actives have a fitted effect of over 60% in size
Target sequence (P16066 whole entry, looked up): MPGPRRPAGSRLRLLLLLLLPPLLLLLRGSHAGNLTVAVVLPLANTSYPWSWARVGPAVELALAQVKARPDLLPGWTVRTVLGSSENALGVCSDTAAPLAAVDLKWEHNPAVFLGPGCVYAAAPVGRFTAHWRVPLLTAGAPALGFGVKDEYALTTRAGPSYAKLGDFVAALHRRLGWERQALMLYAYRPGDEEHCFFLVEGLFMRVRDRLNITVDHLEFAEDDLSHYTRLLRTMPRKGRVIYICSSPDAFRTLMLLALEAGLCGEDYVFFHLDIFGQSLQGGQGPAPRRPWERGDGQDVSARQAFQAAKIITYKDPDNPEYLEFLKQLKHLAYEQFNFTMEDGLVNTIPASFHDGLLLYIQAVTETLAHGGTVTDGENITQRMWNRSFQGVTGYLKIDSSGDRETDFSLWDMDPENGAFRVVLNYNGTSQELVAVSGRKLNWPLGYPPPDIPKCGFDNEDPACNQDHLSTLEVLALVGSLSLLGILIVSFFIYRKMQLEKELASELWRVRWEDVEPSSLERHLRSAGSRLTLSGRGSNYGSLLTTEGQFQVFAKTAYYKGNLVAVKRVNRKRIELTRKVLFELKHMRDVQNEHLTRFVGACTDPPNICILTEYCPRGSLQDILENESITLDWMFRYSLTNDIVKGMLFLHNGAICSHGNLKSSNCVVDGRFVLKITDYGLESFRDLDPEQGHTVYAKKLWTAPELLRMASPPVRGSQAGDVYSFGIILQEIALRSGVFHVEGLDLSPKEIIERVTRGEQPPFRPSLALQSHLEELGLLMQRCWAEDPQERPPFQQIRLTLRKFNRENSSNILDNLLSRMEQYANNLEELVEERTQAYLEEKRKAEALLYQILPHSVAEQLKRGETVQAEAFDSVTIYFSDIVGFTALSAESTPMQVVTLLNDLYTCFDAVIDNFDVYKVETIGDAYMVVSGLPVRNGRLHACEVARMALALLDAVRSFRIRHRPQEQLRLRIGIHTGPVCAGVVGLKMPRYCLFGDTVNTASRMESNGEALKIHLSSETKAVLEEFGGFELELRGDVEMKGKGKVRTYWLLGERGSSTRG
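HEK293 cells stably expressing human Npr1 and cGMP GloSensor pGS-40F, loaded 2 h with 2% GloSensor reagent, given compound 30 min at room temperature. Luminescence read before and 20 min after 0.1 nM hNppA.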
Each line names hits and unclear results; the compound was inactive in the other large screens; ! = not active in a repeat. Unless noted, the call rests on the fitted dose curve; in most records, active means well fitted curve in the direction sought with a large enough effect; inconclusive means small, poorly fitted or top-dose-only effect, or another doubt; inactive means no such curve, though single readings can be large; an effect the other way counts as inactive or inconclusive.

CCCNC(=O)NC[C@@H]1C=C(C)[C@H](Cc2nc3ccc(C(=O)OC)cc3[nH]2)C[C@H]1C(C)C	NIH3T3 tox inconclusive, HEK293 tox inconclusive
Clc1ccc(-c2cnc([C@@H]3COCCN3Cc3cnc4ccccc4c3)[nH]2)s1	NIH3T3 tox inconclusive, HEK293 tox 89µM, NPR1 antag inconclusive
O=C(COc1ccccc1)NC[C@H]1O[C@H](Cc2cc(-c3ccccc3)on2)CC[C@@H]1O	NIH3T3 tox inconclusive, HEK293 tox inconclusive
Cc1ccc(-c2cc3c(ccn3C(C)C)c(C(=O)NCc3c(C)cc(C)[nH]c3=O)n2)cn1	NIH3T3 tox 79µM, FLuc inh inconclusive, HEK293 tox inconclusive
Cc1ccc(-c2cc3c(=O)n(CCNC(=O)c4cc(Cl)ccc4F)ccn3n2)c(C)c1	FLuc inh inconclusive, HEK293 tox inconclusive
O=C(NCCOc1ccccc1)c1nc2c(o1)CCN(Cc1cc(F)ccc1F)CC2	NIH3T3 tox inconclusive, HEK293 tox inconclusive
Cc1cc(C)c(CNC(=O)c2cc(-c3ccccc3C)cc3c2OCCN3C)c(=O)[nH]1	NIH3T3 tox 45µM, HEK293 tox 89µM
O=C(c1ccccc1F)N1CCC2(C1)C(=NC1CCCCC1)NC(=O)N2c1cc(F)cc(F)c1 (stereo not drawn)	none (no result: FLuc inh, NPR1 antag)
Cc1ccc(CCNc2ncncc2-c2nc(-c3ccccc3)no2)cc1	none
CN1CCC(N2CCC[C@@H](O)[C@H](NC(=O)c3ccc(OCc4ccccc4)cc3)C2)CC1	NIH3T3 tox inconclusive, HEK293 tox 79µM
COCCCn1c(C)cc(C(=O)NCCc2noc(COC)n2)c1C	none
COc1ccc(C(=O)N[C@@H]2CN(Cc3ccncc3)C[C@H]2CN(C)C)cc1F	HEK293 tox inconclusive
COC(=O)c1cc2n(n1)CCCN(C(=O)COc1ccc(C)c(C)c1)C2	none
Cc1cc(C)c(CNC(=O)c2cc(-c3cccnc3)cc3c2OCCN3C(C)C)c(=O)[nH]1	NIH3T3 tox inconclusive, HEK293 tox 100µM
COCCCn1c(C)cc(C(=O)NCCc2noc(-c3ccccc3)n2)c1C	NIH3T3 tox inconclusive, HEK293 tox 40µM
O=S(=O)(NC[C@H]1OC[C@@H](NCc2ccccc2F)[C@@H]1O)c1ccccc1	none
c1ccc(OCC2CN(Cc3ccc4[nH]ccc4c3)CC23CN(c2ccccc2)C3)cc1 (stereo not drawn)	NIH3T3 tox 25µM, HEK293 tox 28µM, NPR1 antag inconclusive
CC(=O)N1CCn2c(nn(-c3ccc([N+](=O)[O-])cc3)c2=O)C1	HEK293 tox inconclusive
O=C(NC[C@H]1COCc2nc3cc(F)ccc3n21)C1CC1	NIH3T3 tox 79µM
CCC(=O)N1CCCC1c1nc(CCOc2ccc(F)cc2)no1 (stereo not drawn)	none (no result: FLuc inh, NPR1 antag)
COc1cccc(C(=O)N(C)C(C)c2cccs2)c1 (stereo not drawn)	none
COc1ccc(OCc2nc(C)c(CCO)c(=O)n2CC(=O)Nc2ccc(C)c(C)c2)cc1	HEK293 tox inconclusive
O=C(NC[C@H]1COCc2nc3cc(F)ccc3n21)c1ccc(Cl)cc1	NIH3T3 tox inconclusive, HEK293 tox 71µM
Cc1ccc(-c2cc3c(=O)n(CC(O)c4ccc(C)c(C)c4)ccn3n2)c(C)c1 (stereo not drawn)	NIH3T3 tox inconclusive, HEK293 tox 40µM, NPR1 antag inconclusive
COc1ccc(-c2cc(-c3ccc(OC)c(OC)c3)cn3cncc23)cc1	NIH3T3 tox 40µM, HEK293 tox 71µM
CCOc1ccccc1CN1CCOCCNC(=O)[C@H]2CCCC[C@H]21	HEK293 tox inconclusive
Cc1ccc(C(=O)NC2CCCN(c3cc(-c4ccccc4)[nH]n3)C2)cn1 (stereo not drawn)	NIH3T3 tox inconclusive, FLuc inh inconclusive, HEK293 tox inconclusive
COc1cccc(-c2cc(-c3cccnc3)c3cncn3c2)c1OC	NIH3T3 tox inconclusive, FLuc inh 50µM, HEK293 tox inconclusive
O=C(Nc1cccc2ccccc12)O[C@@H]1CO[C@H]2[C@@H]1OC[C@@H]2NCC1CCCCC1	NIH3T3 tox inconclusive, HEK293 tox 45µM
O=C(Nc1ccc(Cl)cc1)c1ccc(Cn2ccn3nc4c(c3c2=O)CCCC4)cc1	HEK293 tox inconclusive
Cc1ncc(CN2CCCC2C(=O)Nc2ccc(-c3cccc(F)c3)cc2)[nH]1 (stereo not drawn)	NIH3T3 tox inconclusive, HEK293 tox inconclusive
FC(F)(F)c1ccccc1-c1cc(-c2cccnc2)c2cncn2c1	NIH3T3 tox 45µM, HEK293 tox 63µM

Source: PubChem
